This is a sample that favours compounds with a hit; in the whole collection about 21% have one here.
Pf growth 48h: Primary qHTS for delayed death inhibitors of the malarial parasite plastid, 48 hour incubation | P. falciparum luciferase growth in erythrocytes, 48 h | AID 504832, 2011 | actives 5.9% (n = 310,000) | Potency, µM (doses to about 28.7 µM), without a hit: top-dose activity change, negative = inhibition, actives largely listed as inhibitors; further: potency means the concentration at half of the fitted maximal effect; on the % scale 0 is the no-effect control and ±100 the full control effect
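Cell-based growth assay: transgenic P. falciparum expressing firefly luciferase, cultured in red cells within RPMI 1640 containing 0.5% w/v Albumax, 24 mM bicarbonate and gentamycin. A drop in luciferase activity indicates inhibition.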
CHX counter: Cycloheximide Counterscreen for Small Molecule Inhibitors of Shiga Toxin. cell reporter, cycloheximide protein synthesis inhibition counterscreen. max response, %. actives 12% (n = 300,000). AID 2314, 2010; in the data active means max response mostly above about 13%, no sharp cut-off; inactive means mostly below about 14%; further: read at 38.3 µM for the half of the compounds with a filed dose; 0% is about no effect
Shiga inhibitor: A qHTS for Small Molecule Inhibitors of Shiga Toxin | Vero cells, Shiga toxin protein synthesis inhibition reporter | inhibition, % at 38.7 µM | actives 9.2% (n = 290,000); in the data active means inhibition mostly above about 28%, no sharp cut-off; inactive means mostly below about 43%; further: 0% is about no effect
HCV inh: qHTS Assay for Inhibitors of Hepatitis C Virus (HCV). Potency, µM (highest dose often 41.8 µM), inactives show at the highest dose activity change, negative = inhibition, usual class: inhibitors. actives 3.4% (n = 340,000). Huh7.5.1 HCVcc-Cre infection, luciferase reporter, 44 h; further: potency means the concentration at half of the fitted maximal effect; on the % scale 0 is the no-effect control and ±100 the full control effect
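Reporter virus HCVcc-Cre (~0.5 moi) infects cells exposed to compound; seeding density 1,000 cells/well with 4 h settling beforehand. Luminescence, 15 sec read, taken 44 h post-infection following a 15 min RT substrate incubation.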
Pf growth 96h: Primary qHTS for delayed death inhibitors of the malarial parasite plastid, 96 hour incubation | P. falciparum luciferase reporter growth, 96 h | Potency, µM (titrated, usually from 28.7 µM), for the others: top-dose activity change, negative = inhibition, hits mostly inhibitors | actives 6.9% (n = 320,000); further: potency means the concentration at half of the fitted maximal effect; on the % scale 0 is the no-effect control and ±100 the full control effect
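Erythrocytes infected with luciferase-expressing P. falciparum were dispensed at 2% hematocrit and 0.05% parasitemia (final), then incubated with compounds 96 hours at 37 C in 5% CO2. Luminescence after detection reagent addition reported growth.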
AMA1-RON2 inh: qHTS for Inhibitors of AMA1-RON; Towards Development of Antimalarial Drug Lead: Primary Screen. actives 0.2% (n = 360,000). Plasmodium falciparum AMA1 (3D7) - RON2 peptide interaction. AlphaScreen AMA1-biotinylated RON2 peptide binding. Potency, µM (top dose mostly 58.2 µM), without a hit: at the highest dose activity change, negative = inhibition, hits mostly inhibitors. AID 720542, 2013;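 further: potency means the concentration at half of the fitted maximal effect; 0% = vehicle wells and -100% = peptide control; nearly all actives have a fitted effect of over 45% in size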
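AMA1 (3D7) with his tag at 25 nM final met compounds first, then biotinylated RON2 peptide at 25 nM; detection used donor plus acceptor beads, 10 µg/mL apiece, read by AlphaScreen after 30 min at room temperature.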
Active calls of the source: *; ? = inconclusive; / = no result shown; + = active, no number; ! = a repeat was not active; [ ] = another dose, or the depositor's remark. Unless noted, the call rests on the fitted dose curve; in most records, active means well fitted curve in the direction sought with a large enough effect; inconclusive means small, poorly fitted or top-dose-only effect, or another doubt; inactive means no such curve, though single readings can be large; an effect the other way counts as inactive or inconclusive.

SMILES	Pf growth 48h	CHX counter	Shiga inhibitor	HCV inh	Pf growth 96h	AMA1-RON2 inh
OC[C@H]1O[C@@H](c2nc(-c3ccccc3Br)no2)[C@H](O)[C@@H](O)[C@H]1O	/	/	/	/	/	16.1%
COc1ccccc1N1CCN(C(=O)c2oc3c(c2C)C(=O)CC(C)(C)C3)CC1	?	-3.8	19.9	-3.5%	?	-7.4%
Nc1nonc1-n1nnc(C(=O)N/N=C/c2cccc(F)c2)c1-c1ccc2c(c1)OCO2	0.117µM*	-2.6	-2.5	5.7%	0.0657µM*	-3.8%
Cc1c(C(=O)Oc2ccc(F)cc2)sc2ncn(Cc3cccc(F)c3)c(=O)c12	2.7%	-3.6	-2.2	6.8%	11.3%	1.4%
Cc1ccc(S(=O)(=O)N(CC(=O)NCc2ccc(F)cc2)C(=O)N2CCN(C)CC2)cc1	-0.2%	/	/	32.3%	24.3%	21.1%
C/C(=N\N=C\c1ccccc1F)c1nnn(-c2nonc2N)c1C	128.5%	16.1*	80.3*	4.3%	65.4%	2.1%
Cc1cc(NC(=O)c2sccc2C)n(-c2nc3ccccc3[nH]2)n1	?	9.9	-11.7	11.2µM*	?	69.4%
COc1cc2c(C#CCCO)c(-c3ccsc3)oc(=O)c2cc1OC	/	/	/	10µM*	/	-7.9%
COc1cccc(/C=N/NC(=O)c2cccc(N3CCCC3=O)c2)c1	65.2%	32.5*	106.7*	?	?	-10.8%
CCCNC(=O)C[C@H]1CC[C@@H]2[C@H](COC[C@@H](O)CN2C(=O)c2ccccn2)O1	/	/	/	/	/	3.2%
O=C(Oc1ccc(Cl)cc1)N1CCCCC1	30.9%	34.9*	49.0*	-12.4%	-3.7%	-2.5%
CCCSc1nsc(NC(=O)Nc2ccc(F)cc2F)n1	?	22.9*	36.3*	10µM*	?	0.1%
Cc1ccc(S(=O)(=O)Nc2cc(-c3ccccc3)nn2C)cc1Cl	49.2%	0.4	-3.4	2.9%	112.0%	-3.8%
CSC1CCCCC1(O)CSc1nc2c(cc1C#N)CCCC2 (configuration not stated)	9.28µM*	10.3	8.8	?	54.6%	2.0%
NC(=O)C1CCN(c2nc(-c3ccccc3Cl)cs2)CC1	?	/	/	/	6.2%	/
CC(C)N1CCC(C)(C(=O)Nc2ccc(Cl)c(Cl)c2)C1 (configuration not stated)	/	/	/	/	/	6.2%
CC1(C(=O)N2CC3(CC(c4cccc(NC(=O)COc5ccc(Cl)cc5)c4)=NO3)C[C@@H]2C(N)=O)CC1 (some centres not stated)	13.1µM*	-2.3	-7.2	?	?	3.9%
Cn1c(SCc2nc3ccccc3[nH]2)nnc1-c1cnccn1	6.3%	26.8	43.3	6.7%	/	2.5%
O=C1C(NS(=O)(=O)c2cccs2)=C(N2CCN(c3cccc(Cl)c3)CC2)C(=O)c2ccccc21	11.7µM*	-3.2	-23.6	2.2%	/	?
COc1ccc(C(=O)N2CCCN(C)CC2)cc1S(=O)(=O)N(C)Cc1ccccc1	?	/	/	1.3%	?	-2.2%
CC1CN(N=Cc2ccc([N+](=O)[O-])o2)C(=N)O1 (configuration not stated)	/	/	/	?	/	-0.7%
CCOC(=O)N1CCN(C(=O)c2c(Cl)cnn2C)CC1	4.6%	-1.2	-9.5	13.9%	-9.0%	-12.1%
O=C(Nc1cccc(NC(=O)c2ccccc2Cl)c1)c1ccc([N+](=O)[O-])o1	?	13.8	28.0	10µM*	4.9%	-4.6%
O=C(CSc1ccc(S(=O)(=O)N2CCOCC2)cn1)Nc1ccc(F)c(F)c1	-18.3%	/	/	6.31µM*	?	9.3%
COC(=O)C(CC(=O)c1cccc(OC)c1)c1ccc(F)cc1 (configuration not stated)	-5.0%	19.7	2.0	?	-6.6%	18.3%
SMILES	Pf growth 48h	CHX counter	Shiga inhibitor	HCV inh	Pf growth 96h	AMA1-RON2 inh
Cc1cc(-n2cnc(-c3cn[nH]c3C)n2)no1	107.8%	11.9	72.5*	9.0%	100.2%	2.6%
O=C(Cc1ccccc1)NCCc1c[nH]c2ccccc12	?	-1.7	7.1	11.1%	-17.8%	-5.3%
CCN(CC)CCCNC(=O)C1CCN(C(=O)c2oc3cc4sc(N(C)C)nc4cc3c2C)CC1	-17.3%	19.0*	24.1	?	11.7µM*	-4.4%
Cc1ccc(C(=O)NCc2ccco2)cc1	-7.5%	17.9*	37.1	14.6%	-11.4%	7.9%
CC(C)(C)c1ccc(C(=O)NCCC(=O)Nc2cc(Cl)ccc2N2CCOCC2)cc1	13.1µM*	/	/	11.2µM*	?	-0.8%
CCCNC(=O)c1ccc2nc(-c3ccccc3)c(-c3ccccc3)nc2c1	5.22µM*	-2.5	-2.5	?	?	0.6%
Cc1cc(C)c2nc(SCC(=O)N3CC(=O)Nc4ccccc43)c(C#N)cc2c1	13.1µM*	-1.9	-8.1	7.94µM*	?	9.9%
CC(C)(C)c1ccc(-c2noc(CCC(=O)NCc3ccco3)n2)cc1	126.3%	34.2*	73.5	?	326.6%	0.0%
COc1ccccc1NC(=O)COc1ccc(Br)cc1CO	/	21.4	14.9	-5.2%	1.9%	-2.5%
CC(C)CC(=O)Nc1cc([N+](=O)[O-])ccc1Cl	1.3%	1.4	-22.1	-4.4%	45.9%	-7.5%
OC(CNC1CCCCC1)CON=C1CCSc2c(Cl)cccc21 (configuration not stated)	/	/	/	/	/	-0.1%
CN(Cc1ccccc1)C(=O)[C@@H]1CCCN1	/	/	/	/	/	0.8%
CSc1ccccc1C(=O)N1CCN(c2ccc(F)cc2)CC1	/	22.6	-10.1	3.5%	21.0%	-4.5%
CCOC(=O)c1ccc(NC(=O)C(=O)NCCc2ccc(OC)cc2)cc1	51.8%	-4.5	-13.3	-15.3%	26.2%	2.6%
CCN(CCn1cccn1)C(=O)c1ccc2nc(Cc3ccc(OC)cc3)oc2c1	32.2%	23.1*	56.0	-13.3%	?	7.5%
Cc1ccc(S(=O)(=O)N(C)C)cc1NC(=O)COC(=O)Cc1ccsc1	-21.0%	/	/	1.4%	4.6%	0.9%
COc1cc2ccccc2cc1C(=O)OCC(=O)N(CC(C)C)c1c(N)n(Cc2ccccc2)c(=O)[nH]c1=O	10.4µM*	/	/	?	?	14.7%
Clc1ccc2nc3c4ccccc4cnn3c2c1	240.7%	61.8*	117.0*	4.2%	?	14.6%
Cc1cc([N+](=O)[O-])ccc1NC(=O)c1csc(C)c1C	145.0%	63.4*	98.6*	-24.0%	-4.7%	5.7%
CC(=O)c1cccc(NC(=O)c2ccc(N(C)S(C)(=O)=O)cc2)c1	15.7%	10.1	17.6	?	/	-1.1%
O=C(O)c1cc([N+](=O)[O-])ccc1N1CCCCC1	16.9%	5.1	-9.7	3.0%	?	-1.7%
COc1cc(CO)ccc1OCC(=O)Nc1ccc(Br)cc1	22.0%	20.6*	96.4*	6.5%	?	0.5%

High-throughput results: PubChem BioAssay, National Center for Advancing Translational Sciences (NCATS)
